PubChem BioAssay (NCI)
About 79,000 compounds went through this panel and 15% of them were active in at least one assay; those are over-represented in the sample as a whole. The source made the active and inactive calls. Cut-off read from the data, not from the text of the source: active = growth inhibition above about 70%; inactive = the rest.

Legend:
[1] = NCI Yeast Anticancer Drug Screen. Data for the rad52 strain (AID 147);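 note: 0% = growth of vehicle-treated control cultures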; conditions: S. cerevisiae rad52 mutant growth inhibition, active compounds read high
In short: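 Inhibition of yeast growth, referenced to vehicle controls, was the measured output for a strain with defective DNA damage repair.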

[2] = NCI Yeast Anticancer Drug Screen. Data for the rad50EPP+ strain (AID 151);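 note: 0% = growth of vehicle-treated control cultures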; conditions: S. cerevisiae rad50 mutant strain, active compounds read high
In short: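 Genetically defined yeast (rad50EPP+, DNA damage repair alteration) is grown with compound, and inhibition of growth is expressed relative to vehicle-treated controls.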

[3] = NCI Yeast Anticancer Drug Screen. Data for the mgt1 strain (AID 153); conditions: S. cerevisiae mgt1 mutant growth inhibition, active compounds read high
In short: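 In the mgt1 strain, test compounds were added and growth inhibition was determined relative to vehicle-treated controls.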

[4] = NCI Yeast Anticancer Drug Screen. Data for the rad50 strain (AID 155);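 note: 0% = growth of vehicle-only cultures of the same strain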; conditions: S. cerevisiae rad50 strain growth inhibition, active compounds read high
In short: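 Yeast carrying a defined DNA repair defect were exposed to test compounds, and growth was compared with vehicle-treated controls to give percent inhibition.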

[5] = NCI Yeast Anticancer Drug Screen. Data for the rad14 strain (AID 159);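 note: 0% = growth of vehicle-treated control cultures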; conditions: S. cerevisiae rad14 strain growth inhibition, active compounds read high
In short: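 Yeast cells carrying a defined DNA-repair defect were exposed to compounds, and growth inhibition was calculated relative to vehicle-treated control cultures.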

[6] = NCI Yeast Anticancer Drug Screen. Data for the sgs1 mgt1 strain (AID 161);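 note: 0% = growth of cultures given vehicle only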; conditions: S. cerevisiae sgs1 mgt1 strain, active compounds read high
In short: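 Inhibition of yeast growth, normalised to vehicle-treated controls, is reported for a strain bearing genetic alterations in DNA damage repair.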

[7] = NCI Yeast Anticancer Drug Screen. Data for the CLN2oe strain (AID 163);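 note: 0% = growth of vehicle-only control cultures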; conditions: S. cerevisiae CLN2oe strain, active compounds read high
In short: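 First, the altered yeast strain was treated with each compound; second, its growth was measured; finally, inhibition was derived by comparison with vehicle controls.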

[8] = NCI Yeast Anticancer Drug Screen. Data for the cln2 rad14 strain (AID 165);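 note: 0% = growth equal to vehicle treated cultures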; conditions: S. cerevisiae cln2 rad14 strain, active compounds read high
In short: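 Test compounds were added to cln2 rad14 yeast cultures; inhibition of growth was then determined by comparison with vehicle treatment.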

[9] = NCI Yeast Anticancer Drug Screen. Data for the bub3 strain (AID 167); conditions: S. cerevisiae bub3 mutant strain, active compounds read high
In short: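 Compounds were applied to a genetically altered yeast strain carrying a cell-cycle control defect. Growth inhibition was scored against vehicle-treated controls.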

[10] = NCI Yeast Anticancer Drug Screen. Data for the wt2 strain (AID 169);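 note: 0% = growth of vehicle-treated yeast cultures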; conditions: S. cerevisiae wt2 strain growth inhibition, active compounds read high
In short: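 The panel's yeast strains carry defined changes in DNA repair or cell cycle genes. Each strain is grown with compound, and growth loss is scored relative to vehicle.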

[11] = NCI Yeast Anticancer Drug Screen. Data for the mlh1 strain (AID 171);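 note: 0% = growth of vehicle-treated control cultures of the same strain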; conditions: S. cerevisiae mlh1 strain growth inhibition, active compounds read high
In short: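 Inhibition values reflect reduced yeast growth in the presence of compound, referenced to vehicle controls, using a strain chosen for its alteration in DNA repair or cell cycle control.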

[12] = NCI Yeast Anticancer Drug Screen. Data for the sgs1 strain (AID 173);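 note: 0% = growth of vehicle-only control cultures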; conditions: S. cerevisiae sgs1 mutant, active compounds read high
In short: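 Vehicle-treated cultures served as reference for growth inhibition of a yeast strain altered in DNA damage repair or cell cycle control after compound exposure.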

[13] = NCI Yeast Anticancer Drug Screen. Data for the mlh1 rad18 strain (AID 175); conditions: S. cerevisiae mlh1 rad18 strain growth inhibition, active compounds read high
In short: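 Inhibition values reflect reduced growth of mutant yeast versus vehicle-treated controls following compound exposure; the mutations affect DNA damage repair.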

[14] = NCI Yeast Anticancer Drug Screen. Data for the rad18 strain (AID 177); conditions: S. cerevisiae rad18 mutant growth inhibition, active compounds read high
In short: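 Steps: expose repair-mutant yeast to compound; measure growth; express as inhibition relative to vehicle control.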

[15] = NCI Yeast Anticancer Drug Screen. Data for the wt1 strain (AID 149);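 note: 0% = growth of vehicle-treated wt1 cultures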; conditions: S. cerevisiae wt1 strain (SPY 50644) growth inhibition, active compounds read high
In short: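 Yeast wt1 strain exposed to compounds; growth inhibition measured relative to vehicle-treated controls.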

[16] = NCI Yeast Anticancer Drug Screen. Data for the mec2-1 strain (AID 157); conditions: S. cerevisiae mec2-1 strain, active compounds read high
In short: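 Each compound was tested on mec2-1 yeast, a strain altered in DNA damage repair or cell cycle control. Growth inhibition is reported relative to vehicle.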

[17] = at 5.0 µM (retest, dose inferred, filed as 0.5)
[18] = at 50.0 µM (retest, dose inferred, filed as 5.0)

Measured: growth inhibition

CCCCCCCCSC1=C(Cl)C(=O)C(OC)=C(OC)C1=O
active: [1]; at 100.0 µM 87% | [2]; at 100.0 µM 73% | [3]; at 100.0 µM 85% | [4]; at 100.0 µM 83% | [7]; at 100.0 µM 80% | [10]; at 100.0 µM 87% | [11]; at 100.0 µM 78% | [12]; at 100.0 µM 80% | [13]; [18] 84% | [13]; at 50.0 µM 79.3% | [14]; at 100.0 µM 85%
inactive: [1]; at 1.2 µM -25% | [1]; at 3.7 µM -19% | [1]; at 11.0 µM 15% | [1]; at 33.0 µM 53% | [2]; at 1.2 µM -29% | [2]; at 3.7 µM -44% | [2]; at 11.0 µM -1% | [2]; at 33.0 µM 18% | [3]; at 1.2 µM -30% | [3]; at 3.7 µM -41% | [3]; at 11.0 µM -24% | [3]; at 33.0 µM 17% | [4]; at 1.2 µM -25% | [4]; at 3.7 µM -16% | [4]; [17] 25% | [4]; at 11.0 µM -17% | [4]; at 33.0 µM 19% | [4]; [18] 68% | [4]; at 50.0 µM 22.6% | [5]; at 1.2 µM -32% | [5]; at 3.7 µM -11% | [5]; at 11.0 µM -14% | [5]; at 33.0 µM 2% | [5]; at 100.0 µM 66% | [6]; [17] 22% | [6]; [18] 10% | [6]; at 50.0 µM 69.1% | [7]; at 1.2 µM -16% | [7]; at 3.7 µM -6% | [7]; at 11.0 µM 21% | [7]; at 33.0 µM 33% | [8]; [17] 13% | [8]; [18] -24% | [8]; at 50.0 µM 35.1% | [9]; at 1.2 µM -40% | [9]; at 3.7 µM -30% | [9]; [17] 20% | [9]; at 11.0 µM -43% | [9]; at 33.0 µM -15% | [9]; [18] 6% | [9]; at 50.0 µM 59% | [9]; at 100.0 µM 57% | [10]; at 1.2 µM -31% | [10]; at 3.7 µM -19% | [10]; at 11.0 µM -46% | [10]; at 33.0 µM -11% | [11]; at 1.2 µM -38% | [11]; at 3.7 µM -31% | [11]; at 11.0 µM 6% | [11]; at 33.0 µM 27% | [12]; at 1.2 µM -42% | [12]; at 3.7 µM -27% | [12]; at 11.0 µM 8% | [12]; at 33.0 µM 3% | [13]; [17] 36% | [14]; at 1.2 µM -15% | [14]; at 3.7 µM -26% | [14]; at 11.0 µM 1% | [14]; at 33.0 µM 58%

COc1ccc(N=c2cc(-c3ccccc3)oc3ccccc23)cc1
inactive: [15]; at 1.2 µM 0% | [15]; at 3.7 µM 1% | [15]; at 11.0 µM 2% | [15]; at 33.0 µM 1% | [15]; at 100.0 µM -6% | [2]; at 1.2 µM -1% | [2]; at 3.7 µM -3% | [2]; at 11.0 µM -5% | [2]; at 33.0 µM -2% | [2]; at 100.0 µM 16% | [3]; at 1.2 µM 0% | [3]; at 3.7 µM 1% | [3]; at 11.0 µM -2% | [3]; at 33.0 µM 13% | [3]; at 100.0 µM -6% | [4]; at 1.2 µM 0% | [4]; at 3.7 µM 0% | [4]; [17] 11% | [4]; at 11.0 µM 1% | [4]; at 33.0 µM 0% | [4]; [18] 3% | [4]; at 50.0 µM 57.5% | [4]; at 100.0 µM -4% | [16]; at 1.2 µM -3% | [16]; at 3.7 µM -2% | [16]; [17] -4% | [16]; at 11.0 µM -3% | [16]; at 33.0 µM -4% | [16]; [18] 6% | [16]; at 50.0 µM 27.6% | [16]; at 100.0 µM -7% | [5]; at 1.2 µM -3% | [5]; at 3.7 µM -3% | [5]; at 11.0 µM 0% | [5]; at 33.0 µM -2% | [5]; at 100.0 µM -5% | [6]; [17] 1% | [6]; [18] 17% | [7]; at 1.2 µM -6% | [7]; at 3.7 µM -1% | [7]; at 11.0 µM -6% | [7]; at 33.0 µM -8% | [7]; at 100.0 µM -10% | [8]; [17] -7% | [8]; [18] -1% | [8]; at 50.0 µM 3.85% | [9]; at 1.2 µM -3% | [9]; at 3.7 µM -6% | [9]; [17] -1% | [9]; at 11.0 µM -1% | [9]; at 33.0 µM -4% | [9]; [18] -85% | [9]; at 100.0 µM -1% | [10]; at 1.2 µM 0% | [10]; at 3.7 µM -2% | [10]; at 11.0 µM -1% | [10]; at 33.0 µM -3% | [10]; at 100.0 µM -6% | [11]; at 1.2 µM 0% | [11]; at 3.7 µM -1% | [11]; at 11.0 µM -1% | [11]; at 33.0 µM -4% | [11]; at 100.0 µM -5% | [12]; at 1.2 µM -1% | [12]; at 3.7 µM 1% | [12]; at 11.0 µM -2% | [12]; at 33.0 µM -3% | [12]; at 100.0 µM -4% | [13]; [17] -2% | [13]; [18] 26% | [14]; at 1.2 µM -2% | [14]; at 3.7 µM 0% | [14]; at 11.0 µM -1% | [14]; at 33.0 µM -6% | [14]; at 100.0 µM -8%
active: [6]; at 50.0 µM 87.1% | [9]; at 50.0 µM 95.5% | [13]; at 50.0 µM 76.2%
